The values that follow come from the supplement of paper PMC9023506.

Counter-ions that a name gives are not always drawn.

This test deals with Danio rerio larvae (5 dpf). Description: activity during first hour (no stimuli), difference vs DMSO (percentage points (treated minus DMSO)); higher = more of the behaviour than the DMSO vehicle control. The conditions noted are these: 10 µM; exposure time: 3 h pre-incubation + 3 h imaging. The procedure: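 5-dpf wild-type zebrafish larvae were imaged in 96-well plates. They were treated with 190 Tocris FDA-approved drugs at 10 µM (1 µl/ml DMSO) for 3 h before and 3 h during imaging at 28.5 °C, 48 larvae per drug. Automated image analysis gave % time moving and optomotor responses. Values are drug group mean minus DMSO vehicle mean (n=844), in percentage points, for 10 behaviours.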
With `Nc1ncn([C@@H]2O[C@H](CO)[C@@H](O)[C@H]2O)c(=O)n1` [5-Azacytidine], the “activity during first hour” value worked out at 4.78.
As to `C=C1[C@H](CO)[C@@H](O)C[C@@H]1n1cnc2c(=O)[nH]c(N)nc21` [Entecavir], the “activity during first hour” value was -1.96.
To `CC(CCc1ccc(O)cc1)NCCc1ccc(O)c(O)c1` (stereo not given) [Dobutamine hydrochloride] belongs -1.97; to `CC(C)(C)NC(=O)[C@@H]1C[C@@H]2CCCC[C@@H]2CN1C[C@@H](O)[C@H](Cc1ccccc1)NC(=O)[C@H](CC(N)=O)NC(=O)c1ccc2ccccc2n1` [Saquinavir mesylate], -9.81.
As for `CO[C@H]1/C=C/O[C@@]2(C)Oc3c(C)c(O)c4c(O)c(c5c(nc6cc(C)ccn65)c4c3C2=O)NC(=O)/C(C)=C\C=C\[C@H](C)[C@H](O)[C@@H](C)[C@@H](O)[C@@H](C)[C@H](OC(C)=O)[C@@H]1C` [Rifaximin], the figure is -0.0836; as for `CC(C)[C@H]1CC[C@H](C(=O)N[C@H](Cc2ccccc2)C(=O)O)CC1` [Nateglinide], 4.52; as for `Cc1cc(C2CCCCC2)n(O)c(=O)c1` [Ciclopirox], 2.44.
As for `N#C[C@@H]1C[C@@H]2C[C@@H]2N1C(=O)[C@@H](N)C12CC3CC(CC(O)(C3)C1)C2` [Saxagliptin hydrochloride], the figure is 1.74; as for `CCCCC1=NC2(CCCC2)C(=O)N1Cc1ccc(-c2ccccc2-c2nnn[nH]2)cc1` [Irbesartan], 3.29.
Regarding `CCc1c2c(nc3ccc(OC(=O)N4CCC(N5CCCCC5)CC4)cc13)-c1cc3c(c(=O)n1C2)COC(=O)[C@]3(O)CC`, the “activity during first hour” value is -4.43.
As for `CCCc1nn(C)c2c(=O)[nH]c(-c3cc(S(=O)(=O)N4CCN(C)CC4)ccc3OCC)nc12` [Sildenafil citrate], the figure is -13.4; as for `CCCc1nc2c(C)cc(-c3nc4ccccc4n3C)cc2n1Cc1ccc(-c2ccccc2C(=O)O)cc1` [Telmisartan], -6.28; as for `COc1ccccc1OCCNCC(O)COc1cccc2[nH]c3ccccc3c12` (stereo not given) [Carvedilol], -9.72.
As for `NC(=O)c1ncn([C@@H]2O[C@H](CO)[C@@H](O)[C@H]2O)n1` [Ribavirin], the figure is 1.58; as for `Nc1nc(NC2CC2)c2ncn([C@H]3C=C[C@@H](CO)C3)c2n1` [Abacavir hemisulfate], 8.55; as for `CC(=O)S[C@@H]1CC2=CC(=O)CC[C@]2(C)[C@H]2CC[C@@]3(C)[C@@H](CC[C@@]34CCC(=O)O4)[C@H]12` [Spironolactone], -0.165.
As for `CC(C)C(=O)OCC(=O)[C@@]12O[C@H](C3CCCCC3)O[C@@H]1C[C@H]1[C@@H]3CCC4=CC(=O)C=C[C@]4(C)[C@H]3[C@@H](O)C[C@@]12C` [Ciclesonide], the figure is -9.57.
Regarding `CN(C)CCC[C@@]1(c2ccc(F)cc2)OCc2cc(C#N)ccc21` [Escitalopram oxalate], the “activity during first hour” value was -24.4.
`C=CC(=O)N1CCC[C@@H](n2nc(-c3ccc(Oc4ccccc4)cc3)c3c(N)ncnc32)C1` [Ibrutinib]: the “activity during first hour” value was -6.62.
Consider `O=C(O)CCCc1ccccc1` [Sodium 4-Phenylbutyrate], for which the “activity during first hour” value was determined as 3.48.
To `NC(=O)OCC(COC(N)=O)c1ccccc1` [Felbamate] belongs -2.12; to `CCCCc1nc(Cl)c(CO)n1Cc1ccc(-c2ccccc2-c2nnn[nH]2)cc1` [Losartan potassium], 13; to `CCCCNc1cc(C(=O)O)cc(S(N)(=O)=O)c1Oc1ccccc1` [Bumetanide], 3.74.
To `OCc1cc(C(O)CNCCCCCCOCCCCc2ccccc2)ccc1O` (stereo not given) [Salmeterol xinafoate] belongs 14.1.
To `COc1cc2ncnc(Nc3ccc(F)c(Cl)c3)c2cc1OCCCN1CCOCC1` [Iressa] belongs -5.98; to `CC(C)(C(=O)O)c1ccc(C(O)CCCN2CCC(C(O)(c3ccccc3)c3ccccc3)CC2)cc1` (stereo not given) [Fexofenadine hydrochloride], 5.4; to `CCOC(=O)C1=C(COCCN)NC(C)=C(C(=O)OC)C1c1ccccc1Cl` (stereo not given) [Amlodipine besylate], 2.38.
As for `CC(C)(C(=O)c1cccnc1)c1cccnc1` [Metyrapone], the “activity during first hour” value is -5.92.
To `O=C(O)c1cc(/N=N/c2ccc(S(=O)(=O)Nc3ccccn3)cc2)ccc1O` [Sulfasalazine] belongs 13.5.
To `COc1cc2nc(N3CCN(C(=O)c4ccco4)CC3)nc(N)c2cc1OC` [Prazosin hydrochloride] belongs -3.12; to `COc1ccc(C[C@@H](C)NC[C@H](O)c2ccc(O)c(NC=O)c2)cc1` [Arformoterol tartrate], 45.9.
As for `OCCOCCN1CCN(C2=Nc3ccccc3Sc3ccccc32)CC1` [Quetiapine hemifumarate], the figure is 12.9; as for `Cc1cccc(C)c1OCC(C)N` (stereo not given) [Mexiletine hydrochloride], 4.51; as for `CCOc1nc2cccc(C(=O)O)c2n1Cc1ccc(-c2ccccc2-c2nnn[nH]2)cc1` [Candesartan], 4.62.
As for `Cc1ccsc1C(=CCCN1CCC[C@@H](C(=O)O)C1)c1sccc1C` [Tiagabine hydrochloride], the “activity during first hour” value turned out to be 7.01.
Regarding `COCCCOc1cc(C[C@@H](C[C@H](N)[C@@H](O)C[C@H](C(=O)NCC(C)(C)C(N)=O)C(C)C)C(C)C)ccc1OC` [Aliskiren hemifumarate], the “activity during first hour” value is -4.92.
To `COc1cc2nc(N3CCN(C(=O)C4COc5ccccc5O4)CC3)nc(N)c2cc1OC` (stereo not given) [Doxazosin mesylate] belongs -2.96; to `CCC(=O)O[C@]1(C(=O)SCF)[C@H](C)C[C@H]2[C@@H]3C[C@H](F)C4=CC(=O)C=C[C@]4(C)[C@@]3(F)[C@@H](O)C[C@@]21C` [Fluticasone propionate], 7.17.
To `CC(C)C(=O)Nc1ccc([N+](=O)[O-])c(C(F)(F)F)c1` [Flutamide] belongs -9.59; to `CC(C)n1c(/C=C/C(O)CC(O)CC(=O)O)c(-c2ccc(F)cc2)c2ccccc21` (stereo not given) [Fluvastatin sodium], 1.98.
